Consider 15 compounds from PubChem BioAssay (NCATS).

Results filed as inconclusive are left out. Activity calls are given as the source filed them. The call rests on the fitted dose curve; in most records, active means well fitted curve in the direction sought with a large enough effect; inconclusive means small, poorly fitted or top-dose-only effect, or another doubt; inactive means no such curve, though single readings can be large; an effect the other way counts as inactive or inconclusive.

Assay [1] in a line: qHTS of pediatric cancer cell lines to identify multiple opportunities for drug repurposing: Primary screen for SK-N-SH cells (AID 1347098). Further: nearly all actives have a fitted effect of over 65% in size. The essentials:
(§1)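 Cells (500-1,000/well) rested 5 h, then received compounds for 48 h; metabolically active cells were measured by CellTiter-Glo luminescence. Final concentrations spanned up to 46 µM (MIPE, 11-point) or 0.59 nM-46 µM (NPC, 8-point) in primary screens, 11-point in follow-ups.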
(qHTS replaces the single test concentration by a dilution series.)

Assay [2] can be described thus: qHTS of pediatric cancer cell lines to identify multiple opportunities for drug repurposing: Primary screen for NB1643 cells (AID 1347099). Further: nearly all actives have a fitted effect of over 50% in size. The method in brief:
(§2)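 Cells plated at 500-1,000/well in growth medium, compounds added after 5 h. MIPE tested at 11 points (from 0.78 nM), NPC at 8 points (from 0.59 nM). CellTiter-Glo luminescence after 48 h; concentration-response curves from primary screen.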

The nature of assay [3]: qHTS of pediatric cancer cell lines to identify multiple opportunities for drug repurposing: Primary screen for LAN-5 cells (AID 1347100). The essentials: (§3)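 Cells (500-1,000/well) in growth media were settled 5 h at 37 degrees C, then given compounds for 48 h. Viability was read as CellTiter-Glo luminescence. Primary runs used MIPE at 11 points (0.78 nM-46 µM) and NPC at 8 points (0.59 nM-46 µM); follow-ups used 11 points.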

The nature of assay [4]: qHTS of pediatric cancer cell lines to identify multiple opportunities for drug repurposing: Primary screen for BT-12 cells (AID 1347101). Further: nearly all actives have a fitted effect of over 25% in size. The essentials: as §1
Assay [5] is described as follows: qHTS of pediatric cancer cell lines to identify multiple opportunities for drug repurposing: Primary screen for Rh18 cells (AID 1347102). Further: nearly all actives have a fitted effect of over 65% in size. The essentials: as §3
The nature of assay [6]: qHTS of pediatric cancer cell lines to identify multiple opportunities for drug repurposing: Primary screen for RD cells (AID 1347104). Further: nearly all actives have a fitted effect of over 55% in size. The essentials: as §2
Assay [7] in a line: qHTS of pediatric cancer cell lines to identify multiple opportunities for drug repurposing: Primary screen for MG 63 (6-TG R) cells (AID 1347105). Further: nearly all actives have a fitted effect of over 50% in size. The essentials:
as §2

Assay [8] can be described thus: qHTS of pediatric cancer cell lines to identify multiple opportunities for drug repurposing: Primary screen for Saos-2 cells (AID 1347097). Further: nearly all actives have a fitted effect of over 40% in size. The essentials:
as §2

Assay [9] in a line: qHTS of pediatric cancer cell lines to identify multiple opportunities for drug repurposing: Primary screen for OHS-50 cells (AID 1347103). Further: nearly all actives have a fitted effect of over 40% in size. The essentials: as §1
Potency means the concentration at half of the fitted maximal effect.

On to `CCc1cc(Cl)c(OC)c(C(=O)NC[C@@H]2CCCN2CC)c1O`, for which the Potency entry in [1], in assay [2], in assay [3], in [4], in [5] and in assay [6] was “inactive” in each case. Further, the Potency result in assay [7] is “inactive”.

With `CN1CCN(C2=Nc3cc(F)ccc3Cc3ccccc32)CC1`, in assay [3], the Potency result was “inactive”.

`CCCCCCCCNC(C)C(O)c1ccc(SC(C)C)cc1` (stereo not drawn): the Potency in [8] is 23.7 µM (active); in assay [1] it was 15.4 µM (active); in assay [9], 21.9 µM (active); in [7], 26.6 µM (active).

Turning to `O[C@@H](c1cc(C(F)(F)F)nc2c(C(F)(F)F)cccc12)[C@H]1CCCCN1`, the Potency in assay [8] was 21.1 µM (active); in assay [1] it was 30.7 µM (active); in [4], 15.5 µM (active); in assay [9], 21.9 µM (active); in [6] it was 23.7 µM (active); in [7], 26.6 µM (active).

Take `C#C[C@]1(O)CC[C@H]2[C@@H]3CCC4=Cc5oncc5C[C@]4(C)[C@H]3CC[C@@]21C`: the Potency result in assay [1], in assay [2] and in [7] was “inactive” each time. For the same compound, the Potency in [9] is 24.6 µM (active).

As to `Cc1ccc2c(Br)cc(Br)c(O)c2n1`, the Potency in [2] was 15 µM (active); in assay [3], 11.9 µM (active); in assay [9] it was 11 µM (active); in assay [6], 10.6 µM (active); in assay [7], 13.3 µM (active).

Consider `CO[C@H]1C=CO[C@@]2(C)Oc3c(C)c(O)c4c(O)c(c(/C=N/N5CCN(C)CC5)c(O)c4c3C2=O)NC(=O)/C(C)=C\C=C[C@H](C)[C@H](O)[C@@H](C)[C@@H](O)[C@@H](C)[C@H](OC(C)=O)[C@@H]1C`, for which the Potency result in [2], in assay [3], in assay [9], in assay [6] and in assay [7] was “inactive” each time.

With `CC(CNC1CCCCC1)OC(=O)c1ccccc1` (stereo not drawn), the Potency result in assay [1], in assay [2], in assay [3], in [4], in [5] and in assay [9] was “inactive” throughout. The Potency entry in [6] and in assay [7] was “inactive” in each case.

Consider `O=C(NC1CCN(CCc2c[nH]c3ccccc23)CC1)c1ccccc1`, for which the Potency result in assay [8], in [2], in assay [3], in [4], in assay [5] and in assay [6] was “inactive” in each case. Moreover, in assay [7], the Potency result was “inactive”.

On to `Oc1c(Cl)cc(Cl)c(Cl)c1Cc1c(O)c(Cl)cc(Cl)c1Cl`, for which the Potency in [8] is 5.96 µM (active); in assay [2], 5.96 µM (active); in assay [3], 4.22 µM (active); in assay [4] it was 13.8 µM (active); in assay [9], 6.17 µM (active); in [6] it was 11.9 µM (active). Moreover, in [7], the Potency is 6.68 µM (active).

Take `COc1cc([C@H]2Oc3cc([C@H]4Oc5cc(O)cc(O)c5C(=O)[C@@H]4O)ccc3O[C@@H]2CO)ccc1O`: the Potency entry in assay [1], in assay [2], in assay [4], in [5], in assay [9] and in [6] was “inactive” each time. The Potency entry in [7] is “inactive”.

As for `CCCCCN=C(N)N/N=C/c1c[nH]c2ccc(OC)cc12`, the Potency in assay [1] is 4.33 µM (active); in assay [3] it was 26.6 µM (active); in assay [4], 13.8 µM (active); in [5] it was 9.44 µM (active); in assay [9] it was 11 µM (active); in assay [6], 7.5 µM (active).

For the compound `FC(F)(F)C(F)(F)C(F)(F)C(F)(F)C(F)(F)C(F)(F)C(F)(F)C(F)(F)Br`, the Potency entry in assay [1], in assay [2], in assay [3], in assay [4], in assay [5] and in [9] was “inactive” in each case. The Potency result in assay [6] and in assay [7] was “inactive” each time.

Turning to `CN1CCN(C2=Nc3ccccc3Sc3ccc(Cl)cc32)CC1`, the Potency result in assay [8], in assay [2], in assay [3], in assay [4], in assay [5] and in assay [6] was “inactive” throughout. Further, the Potency entry in [7] was “inactive”.

For `Oc1ccc(Cl)cc1Cc1cc(Cl)ccc1O`, the Potency is 17.2 µM (active) in [1]; 9.44 µM (active) in assay [2]; 27.6 µM (active) in assay [4]; 9.78 µM (active) in [9]; 21.1 µM (active) in assay [6]; 16.8 µM (active) in assay [7].
